{
  "source": "PubChem BioAssay AID504690",
  "about": "(Sanford-Burnham Center for Chemical Genomics, 2011)",
  "note": "In all, about 350,000 compounds went through this assay and about 2,700 (0.77%) were called active. The sample as a whole holds a higher share of actives than the screen did. Values without a mark were called inactive.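 How the source made its calls: active means inhibition reaching at least a set limit at 20 µM in the primary screen (cut at about 59% in these data); inactive means the rest.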",
  "data": [
    {"system": "glucose-6-phosphate dehydrogenase-6-phosphogluconolactonase (Plasmodium falciparum 3D7)", "test": "inhibition of malaria parasite G6PD (PfGluPho) – biochemical, fluorescence intensity, uHTS, primary screen (AID 504690);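 further: 0% = DMSO wells with substrate and 100% = DMSO wells lacking glucose-6-phosphate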", "conditions": "PfGluPho enzyme, NADPH resazurin-diaphorase fluorescence; at 20 µM; stronger effect = higher value", "values": [
      {"smiles": "O=C(CSC1c2ccccc2-c2ccccc21)N/N=C/c1ccccc1", "inhibition": "62.4% (active)"},
      {"smiles": "CCOP(=S)(OCC)SCOC(=O)NCC(=O)OC", "inhibition": "-4.03%"},
      {"smiles": "COC(=O)N(c1ccc(OC)cc1)P1(=S)OCCC(C)O1", "note": "(stereo not given)", "inhibition": "81.9% (active)"},
      {"smiles": "COc1ccccc1C1=NCc2nnc(CSC)n2-c2ccc(Cl)cc21", "inhibition": "-31.3%"},
      {"smiles": "CN1CCN(c2cc(N3CCNCC3)ccc2[N+](=O)[O-])CC1", "inhibition": "1.22%"},
      {"smiles": "CCOP(=O)(OCC)C(NC(=O)c1ccc(C)cc1)C(Cl)(Cl)Cl", "note": "(stereo not given)", "inhibition": "1.69%"},
      {"smiles": "C=CCn1c(O)c(/C=N/N2CCOCC2)c(=O)[nH]c1=S", "inhibition": "-2.25%"},
      {"smiles": "COc1cccc(-c2nc3ccc(N4CCN(C)CC4)cc3[nH]2)c1", "inhibition": "64.4% (active)"},
      {"smiles": "CCOP(=S)(OCC)C(O)CCCCCn1c(=O)c(F)cn(C2CCCO2)c1=O", "note": "(stereo not given)", "inhibition": "11.4%"},
      {"smiles": "Cc1cc(C)c2c(c1)NP(=S)(c1ccccc1)N2", "note": "(stereo not given)", "inhibition": "63.6% (active)"},
      {"smiles": "CC(=O)OC1C2(CC3N4C(=O)C5(CO)SSC4(CC31O)C(=O)N5C)OC(C)C(C)(C)C2=O", "note": "(stereo not given)", "inhibition": "19.4%"},
      {"smiles": "C/C=C/CC1(CC)C(=O)NC(=S)NC1=O", "inhibition": "-4.76%"},
      {"smiles": "Nc1ccc(C(=O)N/N=C2/CN3CCC2CC3)cc1", "inhibition": "-10.7%"},
      {"smiles": "N#Cc1ccc(Cn2cc(C(=O)c3ccco3)c3ccccc32)cc1", "inhibition": "4.04%"},
      {"smiles": "CCC1(C)CC(CCNCc2ccc(N(C)C)cc2)(c2ccc(F)cc2)CCO1", "note": "(stereo not given)", "inhibition": "-7.55%"},
      {"smiles": "COC(=O)C1=C(c2cccc(OCc3ccccc3)c2)C[C@@H]2CC[C@H]1N2C(=O)NCc1ccc(Br)cc1", "inhibition": "9.43%"},
      {"smiles": "Nc1ccc(Cc2ccc(N)c(Cl)c2)cc1Cl", "inhibition": "-5.41%"},
      {"smiles": "C[C@]12CCCCC1=CC(=O)C1C2CC[C@@]2(C)C1C[C@@H](F)[C@@H]2O", "note": "(stereo not given in full)", "inhibition": "-7.47%"},
      {"smiles": "O=C1NC(=O)N(c2ccccc2)C(=O)/C1=C/c1ccc([N+](=O)[O-])s1", "inhibition": "64.8% (active)"},
      {"smiles": "O=C1NC(=O)N(c2ccc(F)cc2)C(=O)/C1=C/c1ccc2c(c1)CCCN2Cc1ccccc1", "inhibition": "18.3%"},
      {"smiles": "COc1ccc(N2C(=O)/C(=C/c3ccco3)C(=O)NC2=S)cc1", "inhibition": "23.2%"},
      {"smiles": "O=C(NCC(c1cccnc1)N1CCN(c2ccccc2)CC1)Oc1ccccc1", "note": "(stereo not given)", "inhibition": "7.5%"},
      {"smiles": "O=C1NC(=O)N(Cc2ccco2)C(=O)/C1=C\\c1ccc(-c2ccc(F)cc2)o1", "inhibition": "72% (active)"},
      {"smiles": "c1ccc(C(CN2CCCCC2)c2ccccc2)cc1", "inhibition": "-1.44%"},
      {"smiles": "COc1cccc(N2C(=O)NC(=O)/C(=C\\c3ccc([N+](=O)[O-])s3)C2=O)c1", "inhibition": "56%"},
      {"smiles": "CCOCCc1c(O)[nH]c(=S)[nH]c1=O", "inhibition": "21.3%"},
      {"smiles": "C[C@@]1([C@@H](NP(=O)(c2ccccc2)c2ccccc2)c2ccccc2)C[C@H]1CCO", "inhibition": "-0.29%"},
      {"smiles": "O=C1NC(=O)N(CCc2ccc(F)cc2)C(=O)/C1=C/C=C/c1ccccc1", "inhibition": "4.03%"},
      {"smiles": "COc1ccc2c(c1)NP(=S)(c1ccccc1)N2", "note": "(stereo not given)", "inhibition": "46.5%"},
      {"smiles": "O=C(CN1CCCCC1)Nc1ccc(Br)cc1C(=O)c1ccccc1Cl", "inhibition": "0.87%"}
    ]}
  ]
}
